The supplement of paper PMC8728848
The full list was thinned out, with the strongest signals kept by preference.

What was measured:
Experiment in all cases: glycan array binding signal (z-score within array); higher = stronger binding
Settings in all cases: glycan notation: IUPAC condensed, linker removed
[1] = target: GlcNAc(a1-4)Gal(b1-4)GlcNAc
Outline: (§1)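 The binding signal is a Z-score computed within each array. Data were drawn from 3228 arrays in the Consortium for Functional Glycomics database, restricted to those with a known protein sequence. Scores were averaged over arrays of the same protein sequence at different concentrations or buffers, and over linkers, and negative values can be taken as non-binding.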

[2] = target: GlcNAc(a1-4)Gal(b1-4)GlcNAc(b1-3)Gal(b1-4)GlcNAc(b1-3)Gal(b1-4)GlcNAc
Outline: as §1

[3] = target: GlcNAc(b1-2)[GlcNAc(b1-4)]Man(a1-3)[GlcNAc(b1-2)Man(a1-6)]Man(b1-4)GlcNAc(b1-4)GlcNAc
Outline: as §1

[4] = target: GlcNAc(b1-2)[GlcNAc(b1-6)]Man(a1-6)[GlcNAc(b1-2)Man(a1-3)]Man(b1-4)GlcNAc(b1-4)GlcNAc
Outline: as §1

[5] = target: GlcNAc(b1-2)[GlcNAc(b1-6)]Man(a1-6)[GlcNAc(b1-2)Man(a1-3)]Man(b1-4)GlcNAc(b1-4)[Fuc(a1-6)]GlcNAc
Outline: as §1

[6] = target: GlcNAc(b1-3)Gal(b1-4)GlcNAc(b1-3)Gal(b1-4)GlcNAc
Outline: as §1

[7] = target: GlcNAc(b1-3)Gal(b1-4)GlcNAc(b1-3)Gal(b1-4)GlcNAc(b1-2)Man(a1-3)[GlcNAc(b1-3)Gal(b1-4)GlcNAc(b1-3)Gal(b1-4)GlcNAc(b1-2)Man(a1-6)]Man(b1-4)GlcNAc(b1-4)GlcNAc
Outline: as §1

[8] = target: GlcNAc(b1-3)Gal(b1-4)GlcNAc(b1-3)Gal(b1-4)GlcNAc(b1-3)GalNAc
Outline: as §1

[9] = target: GlcNAc(b1-3)Gal(b1-4)GlcNAc(b1-3)[GlcNAc(b1-3)Gal(b1-4)GlcNAc(b1-3)]GalNAc
Outline: as §1

GlcNAc(b1-3)Man = target: GlcNAc(b1-3)Man
Outline: as §1

[10] = target: GlcNAc(b1-6)Gal(b1-4)GlcNAc
Outline: as §1

GlcNAc(b1-6)GalNAc = target: GlcNAc(b1-6)GalNAc
Outline: as §1

Kdn(a2-3)Gal(b1-4)Glc = target: Kdn(a2-3)Gal(b1-4)Glc
Outline: as §1

[11] = target: Man(a1-2)Man(a1-6)[Man(a1-3)]Man(a1-6)[Man(a1-2)Man(a1-2)Man(a1-3)]Man
Outline: as §1

Man(a1-3)[Man(a1-6)]Man = target: Man(a1-3)[Man(a1-6)]Man
Outline: as §1

[12] = target: Neu5Ac(a2-3)Gal(b1-3)GalNAc
Outline: as §1

[13] = target: Neu5Ac(a2-3)Gal(b1-3)GlcNAc(b1-3)Gal(b1-3)GlcNAc
Outline: as §1

[14] = target: Neu5Ac(a2-3)Gal(b1-3)GlcNAc(b1-6)GalNAc
Outline: as §1

[15] = target: Neu5Ac(a2-3)Gal(b1-4)GlcNAc(b1-3)Gal
Outline: as §1

[16] = target: Neu5Ac(a2-3)Gal(b1-4)GlcNAc(b1-3)Gal(b1-3)GlcNAc
Outline: as §1

[17] = target: Neu5Ac(a2-3)Gal(b1-4)GlcNAc(b1-3)Gal(b1-4)GlcNAc(b1-3)[Neu5Ac(a2-3)Gal(b1-4)GlcNAc(b1-3)Gal(b1-4)GlcNAc(b1-6)]GalNAc
Outline: as §1

[18] = target: Neu5Ac(a2-6)Gal(b1-4)GlcNAc(b1-2)Man(a1-3)[Neu5Ac(a2-6)Gal(b1-4)GlcNAc(b1-2)Man(a1-6)]Man(b1-4)GlcNAc(b1-4)[Fuc(a1-6)]GlcNAc
Outline: as §1

[19] = target: Neu5Ac(a2-6)Gal(b1-4)GlcNAc(b1-2)Man(a1-6)[Man(a1-3)]Man(b1-4)GlcNAc(b1-4)GlcNAc
Outline: as §1

[20] = target: Neu5Ac(a2-6)Gal(b1-4)GlcNAc(b1-3)Gal(b1-4)GlcNAc(b1-3)GalNAc
Outline: as §1

[21] = target: Neu5Ac(a2-6)Gal(b1-4)GlcNAc(b1-3)Gal(b1-4)[Fuc(a1-3)]GlcNAc(b1-3)Gal(b1-4)[Fuc(a1-3)]GlcNAc
Outline: as §1

[22] = target: Neu5Ac(a2-6)Gal(b1-4)GlcNAc(b1-3)[Neu5Ac(a2-6)Gal(b1-4)GlcNAc(b1-6)]GalNAc
Outline: as §1

[23] = target: Neu5Ac(a2-6)Gal(b1-4)GlcNAc6S
Outline: as §1

Neu5Ac(a2-8)Neu5Ac = target: Neu5Ac(a2-8)Neu5Ac
Outline: as §1

[24] = target: Neu5Ac(b2-6)Gal(b1-4)GlcNAc
Outline: as §1

[25] = target: Neu5Ac9Ac(a2-6)Gal(b1-4)GlcNAc
Outline: as §1

[26] = target: Neu5Gc(a2-6)Gal(b1-4)GlcNAc
Outline: as §1

B1: PpFlo1 (Pichia pastoris) (protein)
chain: MGSSHHHHHHSSGLVPRGSHMQESGDGDISDSAYACDIDATRYDGFNATIYEFQPGDGRLTRDPVFMSTGYLNRTQLHSITGVTDPGFSIYTPGVPTTTLYGIPNVNWENLLLELKGYFRAEVSGDYGLSLRNIDDSAILFFGKETAFQCCNENSISNEASTDYSLFTIFRQEGDETTNLDSFTYTQYLEAGKYYPVRTFFVNIERHAVFNFTMTLPDGTELTDFHNYIYQFGALDEEQCQA
For B1, which “glycan array binding signal (z-score)” value [1] is on record?
Its value is 0.008.

What about the “glycan array binding signal (z-score)” value [2] of the same binder?
Its value is 0.046.

What about the “glycan array binding signal (z-score)” value [3] of the same binder?
The value was -0.171.

What about the “glycan array binding signal (z-score)” value [4] of the same binder?
Its value is -0.18.

What about the “glycan array binding signal (z-score)” value [5] of the same binder?
The value was 0.03.

And the “glycan array binding signal (z-score)” value [6]?
Its value is 0.551.

What about the “glycan array binding signal (z-score)” value [7] of the same binder?
Its value is 0.609.

What about the “glycan array binding signal (z-score)” value [8] of the same binder?
The value was -0.514.

What about the “glycan array binding signal (z-score)” value [9] of the same binder?
The value was -0.39.

What about the “glycan array binding signal (z-score)” value (GlcNAc(b1-3)Man) of the same binder?
The value was 1.9.

And the “glycan array binding signal (z-score)” value [10]?
Its value is -0.375.

And the “glycan array binding signal (z-score)” value (GlcNAc(b1-6)GalNAc)?
The value was -0.373.

And the “glycan array binding signal (z-score)” value (Kdn(a2-3)Gal(b1-4)Glc)?
Its value is -0.2.

And the “glycan array binding signal (z-score)” value [11]?
Its value is -0.565.

And the “glycan array binding signal (z-score)” value (Man(a1-3)[Man(a1-6)]Man)?
The value was -0.074.

What about the “glycan array binding signal (z-score)” value [12] of the same binder?
Its value is -0.261.

And the “glycan array binding signal (z-score)” value [13]?
The value was -0.308.

And the “glycan array binding signal (z-score)” value [14]?
The value was -0.067.

And the “glycan array binding signal (z-score)” value [15]?
Its value is -0.31.

What about the “glycan array binding signal (z-score)” value [16] of the same binder?
Its value is -0.004.

What about the “glycan array binding signal (z-score)” value [17] of the same binder?
The value was 0.078.

What about the “glycan array binding signal (z-score)” value [18] of the same binder?
Its value is 0.148.

And the “glycan array binding signal (z-score)” value [19]?
Its value is -0.445.

What about the “glycan array binding signal (z-score)” value [20] of the same binder?
The value was -0.424.

What about the “glycan array binding signal (z-score)” value [21] of the same binder?
Its value is 0.701.

What about the “glycan array binding signal (z-score)” value [22] of the same binder?
Its value is 0.261.

What about the “glycan array binding signal (z-score)” value [23] of the same binder?
The value was 2.26.

And the “glycan array binding signal (z-score)” value (Neu5Ac(a2-8)Neu5Ac)?
Its value is 0.146.

What about the “glycan array binding signal (z-score)” value [24] of the same binder?
Its value is 0.76.

What about the “glycan array binding signal (z-score)” value [25] of the same binder?
Its value is -0.44.

What about the “glycan array binding signal (z-score)” value [26] of the same binder?
The value was 0.
